Compound activity: PubChem BioAssay, The Scripps Research Institute Molecular Screening Center
SF-1 inh: SF-1 (human) inhibition; Q13285; CHO-K1 Gal4-SF-1 LBD luciferase reporter; inhibition, % at 10 µM; actives 0.55% (n = 65,000);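 active = inhibition above the mean inhibition of all tested compounds plus 3 SD, cut at about 48% in these data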
Target sequence (Q13285 whole entry, looked up, the tested form may be a part): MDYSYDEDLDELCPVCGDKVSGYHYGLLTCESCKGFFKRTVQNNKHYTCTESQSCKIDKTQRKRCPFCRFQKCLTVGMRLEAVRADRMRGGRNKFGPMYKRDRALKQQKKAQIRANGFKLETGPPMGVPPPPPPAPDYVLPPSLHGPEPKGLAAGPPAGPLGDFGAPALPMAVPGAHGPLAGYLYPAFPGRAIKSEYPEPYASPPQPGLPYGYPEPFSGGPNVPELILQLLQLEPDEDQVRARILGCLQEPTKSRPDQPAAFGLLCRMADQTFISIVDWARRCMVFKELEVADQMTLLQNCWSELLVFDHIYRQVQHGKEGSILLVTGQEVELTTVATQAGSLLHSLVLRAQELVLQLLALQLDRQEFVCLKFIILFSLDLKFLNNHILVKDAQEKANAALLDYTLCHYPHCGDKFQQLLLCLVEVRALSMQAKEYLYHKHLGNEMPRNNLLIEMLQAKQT
A number is an active result. Shown is part of a subset that was picked to be rich in hits.

What do the screens show for `Cc1cc(=O)oc2cc(OCC(=O)OCc3nnc(-c4ccccc4)o3)ccc12`?
SF-1 inh: inactive

Results for COc1cccc(-c2nnc(SCC(=O)N3CCCC3=O)n2-c2ccccc2)c1 ?
SF-1 inh: inactive

What do the screens show for `COc1cc(/C=N/O)ccc1OCc1ccc(C(=O)O)cc1`?
SF-1 inh: 90.6

What do the screens show for `O=C(c1ccc(Cn2cc(Br)cn2)o1)n1cccn1`?
SF-1 inh: inactive

How did Cc1cccc2cc(C#N)c(NCCNC(=O)NC3CCCCC3)nc12 do in these assays?
SF-1 inh: inactive

How did COc1ccc(-c2nnc(SCCC(=O)O)n2C)cc1OC do in these assays?
SF-1 inh: inactive

How did COc1ccc(-c2nc(C)c(C(C)=O)n2O)cc1OC do in these assays?
SF-1 inh: inactive

What do the screens show for `c1ccc(N2CCN(c3ncnc4sc5c(c34)CCC5)CC2)cc1`?
SF-1 inh: inactive

Results for CSC1=C(C#N)C(c2ccc(Cl)cc2)C2=C(CC(C)(C)CC2=O)N1 (stereo not drawn) ?
SF-1 inh: 52

How did NC(=O)CS(=O)(=O)c1nc2ccccc2n1Cc1ccccc1F do in these assays?
SF-1 inh: inactive

How did Cc1ccc(S(=O)(=O)N(CC(=O)NCc2ccncc2)C2CCCCC2)cc1 do in these assays?
SF-1 inh: inactive

What do the screens show for `Cc1ccc2nc3c(cc(C#N)c(=O)n3CC3CCCO3)c(=O)n2c1` (stereo not drawn)?
SF-1 inh: inactive

What do the screens show for `O=c1[nH]c2ccc(Br)cc2c(-c2ccccc2)c1CN1CCOCC1`?
SF-1 inh: inactive

What do the screens show for `CCOC(=O)N1CCC(NC(=O)c2cccnc2SC)CC1`?
SF-1 inh: inactive

Results for O=C1OCCC1Sc1nnc(-c2ccc3c(c2)OCO3)n1-c1ccccc1 (stereo not drawn) ?
SF-1 inh: inactive

How did O=C(COc1ccc(F)cc1Br)N1CCc2ccccc21 do in these assays?
SF-1 inh: inactive

Results for CSc1nncc(-c2ccc(F)cc2)n1 ?
SF-1 inh: inactive

How did CCOC(=O)c1ncn2c1C(=O)OC2(C)C do in these assays?
SF-1 inh: inactive

What do the screens show for `O=C(CCN1C(=O)C2CC=C(Cl)CC2C1=O)N1CCCCC1` (stereo not drawn)?
SF-1 inh: inactive

What do the screens show for `Fc1cc(F)c2nc(N3CCCCC3)sc2c1`?
SF-1 inh: inactive

What do the screens show for `Cc1cc(C(=O)OCC(=O)N2CCc3ccccc32)c(C)o1`?
SF-1 inh: inactive

What do the screens show for `c1ccc2nc(-c3nc4ccccc4o3)ccc2c1`?
SF-1 inh: 64

Results for Cc1ccc(C)c(N2CCN(C(=O)CCCn3c(=S)[nH]c4cc5c(cc4c3=O)OCO5)CC2)c1 ?
SF-1 inh: inactive

How did O=C(CSc1nnc(COc2cccc3cccnc23)o1)N1CCc2ccccc21 do in these assays?
SF-1 inh: 53

What do the screens show for `COc1ccccc1-c1nn2c(-c3ccco3)nnc2s1`?
SF-1 inh: inactive

What do the screens show for `Cc1cc(C(=O)Nc2cccc(C(=O)O)c2)oc1C`?
SF-1 inh: 69

Results for Cc1ccnc2ccc(-c3nc4ccccc4o3)cc12 ?
SF-1 inh: inactive

How did CCCOc1ccc([C@@H]2C3CN(C(=O)OCC)CC=C3C(C#N)=C(N)C2(C#N)C#N)cc1OC (stereo partly drawn) do in these assays?
SF-1 inh: inactive

Results for Clc1ccc(-n2ncc3c(NCc4cccs4)ncnc32)cc1 ?
SF-1 inh: inactive

What do the screens show for `Cc1oc2cc(O)cc(O)c2c(=O)c1-c1ccc2c(c1)OCCCO2`?
SF-1 inh: inactive

Results for COC(=O)CCCC(=O)Nc1ccc(Cl)c(Cl)c1 ?
SF-1 inh: inactive

How did O=C(c1cnsn1)N1CCN(c2ccccn2)CC1 do in these assays?
SF-1 inh: inactive

How did Cc1nc(CSc2nnc(C)s2)cs1 do in these assays?
SF-1 inh: inactive

How did COc1cc(CC(NC(C)=O)C(=O)NC2CCN(c3nc(C)cc(C)c3C#N)CC2)cc(OC)c1 (stereo not drawn) do in these assays?
SF-1 inh: 71

Results for CCSc1nnc(NC(=O)c2nn(C(C)C)c(=O)c3ccccc23)s1 ?
SF-1 inh: inactive

What do the screens show for `COc1cccc(-n2nc(C(=O)O)c3ccccc3c2=O)c1`?
SF-1 inh: inactive

What do the screens show for `COc1cccc(C(=O)Cn2c(N3CCOCC3)nc3c2c(=O)n(C)c(=O)n3C)c1`?
SF-1 inh: inactive

How did O=C(O)c1ccc(COc2c(F)c(F)cc(F)c2F)cc1 do in these assays?
SF-1 inh: inactive

Results for O=C1c2ccccc2NC(c2cnc3ccccc3n2)N1O (stereo not drawn) ?
SF-1 inh: inactive

Results for Cc1cc(C)n(-c2nc(C)nc3sc4c(c23)CCC(C)C4)n1 (stereo not drawn) ?
SF-1 inh: inactive

What do the screens show for `Cn1cc(/C=N/n2cnc3scc(-c4ccc(Cl)cc4)c3c2=O)c2ccccc21`?
SF-1 inh: 81

Results for c1ccc(N2CCN(c3nc4cc5c(cc4s3)OCO5)CC2)cc1 ?
SF-1 inh: inactive

Results for Cc1ccc(NC(=O)CSC2=C(C#N)C(c3ccc4c(c3)OCO4)C3=C(CCCC3=O)N2)c(C)c1 (stereo not drawn) ?
SF-1 inh: inactive

What do the screens show for `O=C(CCNS(=O)(=O)c1cccc2nonc12)NC1CCCc2ccccc21` (stereo not drawn)?
SF-1 inh: inactive

What do the screens show for `COc1cccc(NC(=O)N2CCN(c3cccc(C)c3)C(C)C2)c1` (stereo not drawn)?
SF-1 inh: inactive

Results for c1c2c(cc3sc(N4CCOCC4)nc13)OCCO2 ?
SF-1 inh: 65

Results for COc1ccc(CCNS(=O)(=O)c2ccccc2)cc1OC ?
SF-1 inh: inactive

What do the screens show for `c1coc(CNc2nc3sc4c(c3c3ncnn23)CCCC4)c1`?
SF-1 inh: inactive

How did COCCN(CC(=O)Nc1ccc(F)cc1)S(=O)(=O)c1ccc(S(=O)(=O)N2CCCC2)cc1 do in these assays?
SF-1 inh: inactive

Results for c1ccn2c(Cc3nnc4ccccn34)nnc2c1 ?
SF-1 inh: inactive

What do the screens show for `O=C(c1cccs1)N1CCn2c1nc1ccccc12`?
SF-1 inh: inactive

How did COc1ccc(CCNc2nnc(Sc3nnnn3-c3ccccc3)s2)cc1OC do in these assays?
SF-1 inh: 68

How did COc1cccc(C(=O)N2CCN(Cc3cccc(F)c3)CC2)c1 do in these assays?
SF-1 inh: inactive

What do the screens show for `c1ccc(N2CCN(c3nc4cc5c(cc4s3)OCCO5)CC2)cc1`?
SF-1 inh: inactive

Results for C(=N\n1cnnc1SCc1ccccc1)/c1ccco1 ?
SF-1 inh: inactive

How did CCc1sc(C(=O)N2CCN(S(C)(=O)=O)CC2)cc1Br do in these assays?
SF-1 inh: inactive

What do the screens show for `CCc1ccc2oc(-c3cc(N=Cc4cccc(OC)c4O)ccc3O)nc2c1`?
SF-1 inh: 50.6

Results for COc1ccc(-c2cc3nc4n(c(=O)c3s2)CCOC4)cc1 ?
SF-1 inh: 56.3

How did O=C(c1ccc(F)cc1F)N(Cc1ccccn1)Cc1ccco1 do in these assays?
SF-1 inh: inactive

Results for O=C(NCc1ccc(F)cc1)C1C2C=CC3(CN(Cc4cccnc4)C(=O)C13)O2 (stereo not drawn) ?
SF-1 inh: inactive

How did CCCCOc1ccccc1NC(=O)Cn1c(-c2nonc2N)nc2ccccc21 do in these assays?
SF-1 inh: 67.3

How did c1csc(CCNc2ncnc3sc4c(c23)CCC4)c1 do in these assays?
SF-1 inh: 76

Results for CCOC(=O)N1CCc2c(sc3c2C(=O)NC(c2ccc(-c4ccc(Cl)cc4)o2)N3)C1 (stereo not drawn) ?
SF-1 inh: inactive

How did COc1cc(C(=O)Nc2nnc(-c3sccc3C)s2)cc(OC)c1OC do in these assays?
SF-1 inh: inactive

How did COc1cccc(CC(NC(C)=O)C(=O)NC2CCN(c3c4c(nc5ncnn35)CCC4)CC2)c1 (stereo not drawn) do in these assays?
SF-1 inh: inactive

How did CC(CC#CCN1CCOCC1)OCCC#N (stereo not drawn) do in these assays?
SF-1 inh: inactive

What do the screens show for `O=C(CCCC(=O)N(CC(=O)NC1CCCCC1)CC1CCCO1)Nc1ccccn1` (stereo not drawn)?
SF-1 inh: inactive
